Results: PubChem BioAssay (NCATS)
Results filed as inconclusive are left out. Active and inactive are the calls of the source. Unless noted, calls follow the shape of the dose curve; as a rule, active = well fitted curve in the direction sought with a large enough effect; inconclusive = small, poorly fitted or top-dose-only effect, or another doubt; inactive = no such curve, though single readings can be large; an effect the other way counts as inactive or inconclusive.

Experiments:
[1] = target: Glucocorticoid receptor (Homo sapiens) (UniProt P04150); assay: GR-GFP Redistribution (AID 450;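 active = compounds whose dose series gives a full or clear partial fitted curve of increased nuclear translocation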; also: potency is read from the fitted curve at half-maximal effect)
[2] = target: Glucocorticoid receptor (Homo sapiens) (UniProt P04150); assay: GR-EFC Redistribution (AID 451; calls by dose curve; also: potency is read from the fitted curve at half-maximal effect); details: CHO-K1 GR-EFC translocation, beta-gal luminescence, 2 h
Procedure, shortened: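 Translocation of GR-ED fusion to nuclear EA restores b-gal, read by luminescence after 1 h room-temperature detection. Engineered CHO-K1 biosensor cells, 1,000/well, exposed 2 h at 37 C to titrations up to 46 uM final.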

[3] = target: Mitogen-activated protein kinase 10 (Mus musculus) (UniProt Q61831); assay: JNK3 AlphaScreen Assay (AID 530; active = well fitted curve in either direction with a large enough effect, not every such curve was filed as active;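 also: kinase came from lysate of stimulated human HepG2 cells; signal reports phosphorylation of biotinylated GST-cJun 1-79 at Ser73 with 10 µM ATP; series mostly up to about 57 µM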)
Procedure, shortened: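 Compound titrations were preincubated 15 minutes at room temperature with substrate, antibody and pre-activated JNK3-containing HepG2 lysate. Reactions were started with 10 uM ATP and stopped with EDTA-containing bead buffer for AlphaScreen detection.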

[4] = target: 3',5'-cyclic-AMP phosphodiesterase 4B (Homo sapiens) (UniProt Q07343); assay: qHTS Assay for Inhibitors of PDE-IV (AID 607; active = well fitted activation curve with a large enough effect in the main read-out, with a control signal flat, not every such curve was filed as active; also: potency is read from the fitted curve at half-maximal effect)
Procedure, shortened: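 The readout is membrane depolarisation from a cAMP-sensing CNG channel, detected with a potential dye at ex 535/em 590. Cells were HEK293-derived (endogenous PDE-IV) at 1000 cells/well, titrated up to 22.9 uM final.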

[5] = target: Cytochrome P450 2C9 (Homo sapiens) (UniProt P11712); assay: qHTS Assay for Inhibitors and Substrates of Cytochrome P450 2C9 (AID 883); also: nearly all actives have a fitted effect of over 60% in size; also: potency is read from the fitted curve at half-maximal effect
Procedure, shortened: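 Inhibition of CYP2C9 is scored as loss of luminescence, with 57uM sulphaphenazole defining 100% inhibition. Substrate Luciferin-H is used at 100uM, equal to its KM; enzyme at 10nM in 25mM KPO4, 60 min at 37C with NADPH regeneration.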

[6] = target: Cytochrome P450 3A4 (Homo sapiens) (UniProt P08684); assay: qHTS Assay for Activators of Cytochrome P450 3A4 (AID 885); also: nearly all actives have a fitted effect of over 65% in size
Procedure, shortened: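 Steps: enzyme/substrate mix dispensed; compound added, 10 min RT; NADPH regeneration solution added, 60 min RT; luciferin detection buffer stops reaction; 20 min later luminescence measured.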

[7] = target: Cytochrome P450 2D6 (Homo sapiens) (UniProt P10635); assay: qHTS Assay for Inhibitors and Substrates of Cytochrome P450 2D6 (AID 891); also: nearly all actives have a fitted effect of over 60% in size; also: potency is read from the fitted curve at half-maximal effect
Procedure, shortened: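 Human CYP2D6 (5 nM) with 30 uM Luciferin-ME EGE (at Km) in 100 mM KPO4, compound preincubated 10 min, then NADPH regeneration system for 60 min at room temperature. Luciferin read by luminescence; normalized to 1.43 uM quinidine.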

[8] = target: DNA dC->dU-editing enzyme APOBEC-3G (Homo sapiens) (UniProt Q9HC16); assay: qHTS for inhibitors of Vif-A3G interactions: Validation (AID 588379)
Procedure, shortened: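 HeLa cells stably expressing Vif and A3G-eYFP, 700 cells/well, incubated overnight at 37 deg C, then exposed to compound overnight at 37 deg C. Inhibition of Vif-mediated degradation read as increased yellow fluorescence (Ex 488/Em 500-530) by laser-scanning cytometry.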

[9] = target: Cytochrome P450 3A4 (Homo sapiens) (UniProt P08684); assay: qHTS Assay for Inhibitors and Substrates of Cytochrome P450 3A4 (AID 884); also: potency is read from the fitted curve at half-maximal effect; nearly all actives have a fitted effect of over 50% in size
Procedure, shortened: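 20 nM human CYP3A4 with 25 uM Luciferin-PPXE (at KM) in 200 mM KPO4, preincubated 10 min with compound; NADPH regeneration started a 60 min RT reaction. Luciferin detected by luminescence, normalized to 57 uM ketoconazole as full inhibition.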

[10] = target: Cytochrome P450 2C19 (Homo sapiens) (UniProt P33261); assay: qHTS Assay for Inhibitors and Substrates of Cytochrome P450 2C19 (AID 899); also: nearly all actives have a fitted effect of over 60% in size; also: potency is read from the fitted curve at half-maximal effect
Procedure, shortened: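 5nM enzyme + 10uM Luciferin-H EGE (=KM), 50mM KPO4; cpd pin-transferred, 10 min 37C; NADPH regen, 60 min 37C; stopped w/ luciferin detection reagent, 20 min; luminescence. Normalized to 57uM ketoconazole (AC100).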

[11] = target: Tumor susceptibility gene 101 protein (Homo sapiens) (UniProt Q99816); assay: qHTS Assay for Iinhibitors of HIV-1 Budding by Blocking the Interaction of PTAP/TSG101: Hit Validation (AID 651600); also: nearly all actives have a fitted effect of over 70% in size
Procedure, shortened: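 Compounds are added to the Tsg101 binding domain (10 uM final) in pH 7.5 HEPES buffer. FITC-PTAP peptide follows at 50 nM final. After 20 min at r.t., polarized FITC emission is measured.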

[12] = target: Tyrosyl-DNA phosphodiesterase 1 (Homo sapiens) (UniProt Q9NUW8); assay: Confirmation Assay for Inhibitors of Tyrosyl-DNA Phosphodiesterase (TDP1) (AID 489007); details: recombinant human TDP1 enzymatic activity, dose-response; also: potency is read from the fitted curve at half-maximal effect; nearly all actives have a fitted effect of over 40% in size
Procedure, shortened: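 Recombinant human Tdp1 (1 nM final), expressed in E. coli, preincubated 15 min with compound. Then 15 nM 5'-biotin/3'-phosphotyrosine-FITC DNA substrate added for 5 min at room temperature. AlphaScreen beads (10 ug/ml) added for 10 min; cleavage gives signal loss.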

Measured: Potency

Glucocorticoid receptor (Homo sapiens), sequence (P04150 whole entry, looked up, the tested form may be a part): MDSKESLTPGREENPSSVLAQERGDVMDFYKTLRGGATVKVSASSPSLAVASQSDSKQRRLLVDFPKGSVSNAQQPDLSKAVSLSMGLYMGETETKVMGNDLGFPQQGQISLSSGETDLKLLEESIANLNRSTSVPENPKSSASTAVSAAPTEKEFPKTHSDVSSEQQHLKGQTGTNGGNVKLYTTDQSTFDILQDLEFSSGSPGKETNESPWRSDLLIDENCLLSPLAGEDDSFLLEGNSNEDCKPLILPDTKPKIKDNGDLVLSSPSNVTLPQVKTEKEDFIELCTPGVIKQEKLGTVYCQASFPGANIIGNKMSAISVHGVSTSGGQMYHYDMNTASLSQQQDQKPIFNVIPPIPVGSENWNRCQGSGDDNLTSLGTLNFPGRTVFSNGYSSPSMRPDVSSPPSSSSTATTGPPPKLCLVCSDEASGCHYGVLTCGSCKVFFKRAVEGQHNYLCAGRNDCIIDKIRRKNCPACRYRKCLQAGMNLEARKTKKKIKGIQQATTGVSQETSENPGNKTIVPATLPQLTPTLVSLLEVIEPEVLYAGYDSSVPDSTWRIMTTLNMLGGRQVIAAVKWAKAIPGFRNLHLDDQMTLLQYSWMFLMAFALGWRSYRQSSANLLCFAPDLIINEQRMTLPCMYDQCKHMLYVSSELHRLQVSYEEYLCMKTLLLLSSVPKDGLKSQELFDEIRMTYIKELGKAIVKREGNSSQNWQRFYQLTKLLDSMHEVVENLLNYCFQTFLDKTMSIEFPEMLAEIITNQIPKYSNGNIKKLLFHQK
DNA dC->dU-editing enzyme APOBEC-3G (Homo sapiens), sequence (Q9HC16 whole entry, looked up): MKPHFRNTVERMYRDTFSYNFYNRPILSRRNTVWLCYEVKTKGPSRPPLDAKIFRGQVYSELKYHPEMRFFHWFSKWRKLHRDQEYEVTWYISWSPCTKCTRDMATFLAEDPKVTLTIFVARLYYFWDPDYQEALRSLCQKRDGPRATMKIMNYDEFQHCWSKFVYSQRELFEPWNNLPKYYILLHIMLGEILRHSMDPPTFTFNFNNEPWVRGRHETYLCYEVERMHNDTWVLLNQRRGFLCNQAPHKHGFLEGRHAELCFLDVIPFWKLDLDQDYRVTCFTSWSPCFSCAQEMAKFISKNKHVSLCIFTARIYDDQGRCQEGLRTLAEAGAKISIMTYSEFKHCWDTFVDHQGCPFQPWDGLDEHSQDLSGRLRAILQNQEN
3',5'-cyclic-AMP phosphodiesterase 4B (Homo sapiens), sequence (Q07343 whole entry, looked up): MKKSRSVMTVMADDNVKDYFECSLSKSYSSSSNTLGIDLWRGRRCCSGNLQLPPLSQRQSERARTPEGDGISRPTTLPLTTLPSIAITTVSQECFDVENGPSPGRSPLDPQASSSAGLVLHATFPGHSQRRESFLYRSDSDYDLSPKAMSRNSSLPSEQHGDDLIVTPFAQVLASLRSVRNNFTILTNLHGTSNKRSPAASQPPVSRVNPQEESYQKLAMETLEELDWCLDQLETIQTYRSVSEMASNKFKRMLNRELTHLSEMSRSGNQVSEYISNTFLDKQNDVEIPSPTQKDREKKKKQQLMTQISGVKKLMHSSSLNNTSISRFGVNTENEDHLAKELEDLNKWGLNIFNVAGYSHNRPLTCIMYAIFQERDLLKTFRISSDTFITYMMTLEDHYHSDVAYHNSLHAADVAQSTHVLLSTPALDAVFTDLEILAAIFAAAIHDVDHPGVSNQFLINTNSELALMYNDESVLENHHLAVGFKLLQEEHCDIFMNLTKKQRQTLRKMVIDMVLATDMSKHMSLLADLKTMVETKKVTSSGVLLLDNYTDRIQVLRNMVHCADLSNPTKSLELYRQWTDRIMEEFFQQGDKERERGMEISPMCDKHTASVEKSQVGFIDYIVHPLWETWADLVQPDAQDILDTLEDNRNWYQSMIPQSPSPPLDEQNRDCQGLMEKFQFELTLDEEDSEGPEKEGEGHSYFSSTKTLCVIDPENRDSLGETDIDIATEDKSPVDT
Cytochrome P450 2C9 (Homo sapiens), sequence (P11712 whole entry, looked up): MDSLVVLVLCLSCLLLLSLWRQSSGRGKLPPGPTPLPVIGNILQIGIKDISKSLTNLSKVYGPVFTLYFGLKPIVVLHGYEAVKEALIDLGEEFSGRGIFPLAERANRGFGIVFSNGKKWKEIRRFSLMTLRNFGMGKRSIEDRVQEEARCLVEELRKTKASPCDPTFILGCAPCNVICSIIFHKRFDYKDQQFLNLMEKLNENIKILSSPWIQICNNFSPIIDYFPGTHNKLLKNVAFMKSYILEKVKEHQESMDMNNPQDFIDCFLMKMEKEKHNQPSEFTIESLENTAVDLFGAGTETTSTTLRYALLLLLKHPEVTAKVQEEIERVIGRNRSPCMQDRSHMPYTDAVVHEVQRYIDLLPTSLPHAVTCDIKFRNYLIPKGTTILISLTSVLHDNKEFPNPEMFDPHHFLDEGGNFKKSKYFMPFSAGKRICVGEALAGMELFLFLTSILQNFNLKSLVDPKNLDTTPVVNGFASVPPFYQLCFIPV
Cytochrome P450 2C19 (Homo sapiens), sequence (P33261 whole entry, looked up): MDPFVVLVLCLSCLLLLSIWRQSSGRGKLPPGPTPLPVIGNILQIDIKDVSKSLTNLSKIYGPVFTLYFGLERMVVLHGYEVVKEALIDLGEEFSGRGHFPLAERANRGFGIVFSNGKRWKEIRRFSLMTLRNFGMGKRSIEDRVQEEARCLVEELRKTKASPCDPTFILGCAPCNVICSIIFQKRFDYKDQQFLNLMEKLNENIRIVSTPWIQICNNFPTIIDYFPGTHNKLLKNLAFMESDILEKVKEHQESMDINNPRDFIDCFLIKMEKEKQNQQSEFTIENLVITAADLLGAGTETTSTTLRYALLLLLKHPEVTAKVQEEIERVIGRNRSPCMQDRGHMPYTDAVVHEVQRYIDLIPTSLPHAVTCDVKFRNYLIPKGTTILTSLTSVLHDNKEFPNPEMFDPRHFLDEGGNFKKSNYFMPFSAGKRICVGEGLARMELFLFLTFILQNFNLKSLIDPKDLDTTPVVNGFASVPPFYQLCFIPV
Cytochrome P450 3A4 (Homo sapiens), sequence (P08684 whole entry, looked up): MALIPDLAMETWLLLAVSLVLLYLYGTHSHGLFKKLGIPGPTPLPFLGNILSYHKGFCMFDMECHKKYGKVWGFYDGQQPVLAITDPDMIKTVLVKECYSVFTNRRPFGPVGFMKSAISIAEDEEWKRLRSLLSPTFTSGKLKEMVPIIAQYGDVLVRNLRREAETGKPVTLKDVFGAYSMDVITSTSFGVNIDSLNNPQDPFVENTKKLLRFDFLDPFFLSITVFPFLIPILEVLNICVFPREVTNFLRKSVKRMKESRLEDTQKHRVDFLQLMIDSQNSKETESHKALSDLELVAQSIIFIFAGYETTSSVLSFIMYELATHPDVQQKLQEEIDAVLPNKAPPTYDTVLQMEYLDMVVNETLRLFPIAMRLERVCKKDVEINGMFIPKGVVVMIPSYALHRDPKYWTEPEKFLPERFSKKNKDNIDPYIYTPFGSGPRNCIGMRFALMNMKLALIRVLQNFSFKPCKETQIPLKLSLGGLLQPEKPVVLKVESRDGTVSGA
Cytochrome P450 2D6 (Homo sapiens), sequence (P10635 whole entry, looked up): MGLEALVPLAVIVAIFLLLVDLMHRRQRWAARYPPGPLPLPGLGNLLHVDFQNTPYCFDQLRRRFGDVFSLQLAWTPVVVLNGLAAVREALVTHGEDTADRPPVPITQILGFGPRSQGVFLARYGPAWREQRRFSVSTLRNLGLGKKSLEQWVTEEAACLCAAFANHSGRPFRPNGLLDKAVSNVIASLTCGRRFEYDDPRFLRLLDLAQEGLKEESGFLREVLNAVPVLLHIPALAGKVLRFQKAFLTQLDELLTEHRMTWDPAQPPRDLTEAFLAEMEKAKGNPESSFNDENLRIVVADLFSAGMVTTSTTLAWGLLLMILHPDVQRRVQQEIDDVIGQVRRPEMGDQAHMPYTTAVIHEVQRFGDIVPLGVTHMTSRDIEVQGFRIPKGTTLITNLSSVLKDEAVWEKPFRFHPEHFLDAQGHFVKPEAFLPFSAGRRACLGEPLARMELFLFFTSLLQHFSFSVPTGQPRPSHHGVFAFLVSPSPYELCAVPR
Tyrosyl-DNA phosphodiesterase 1 (Homo sapiens), sequence (Q9NUW8 whole entry, looked up): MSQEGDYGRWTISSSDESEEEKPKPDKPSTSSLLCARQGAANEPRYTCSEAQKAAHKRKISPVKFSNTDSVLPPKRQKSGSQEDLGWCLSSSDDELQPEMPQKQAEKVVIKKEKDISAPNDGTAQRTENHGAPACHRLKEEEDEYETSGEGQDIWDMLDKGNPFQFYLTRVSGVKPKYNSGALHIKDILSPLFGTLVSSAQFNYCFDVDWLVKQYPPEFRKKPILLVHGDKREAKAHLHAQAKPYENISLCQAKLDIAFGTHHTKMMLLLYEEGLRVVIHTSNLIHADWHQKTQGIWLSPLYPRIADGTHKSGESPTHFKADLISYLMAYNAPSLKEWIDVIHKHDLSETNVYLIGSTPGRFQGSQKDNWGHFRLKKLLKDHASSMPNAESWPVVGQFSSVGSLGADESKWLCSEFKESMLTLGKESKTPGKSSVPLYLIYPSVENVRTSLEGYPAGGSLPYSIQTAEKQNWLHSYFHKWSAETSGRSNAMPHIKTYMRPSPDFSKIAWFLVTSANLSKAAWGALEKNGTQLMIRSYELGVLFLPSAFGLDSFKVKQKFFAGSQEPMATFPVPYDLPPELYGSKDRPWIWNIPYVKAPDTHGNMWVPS
Tumor susceptibility gene 101 protein (Homo sapiens), sequence (Q99816 whole entry, looked up, the tested form may be a part): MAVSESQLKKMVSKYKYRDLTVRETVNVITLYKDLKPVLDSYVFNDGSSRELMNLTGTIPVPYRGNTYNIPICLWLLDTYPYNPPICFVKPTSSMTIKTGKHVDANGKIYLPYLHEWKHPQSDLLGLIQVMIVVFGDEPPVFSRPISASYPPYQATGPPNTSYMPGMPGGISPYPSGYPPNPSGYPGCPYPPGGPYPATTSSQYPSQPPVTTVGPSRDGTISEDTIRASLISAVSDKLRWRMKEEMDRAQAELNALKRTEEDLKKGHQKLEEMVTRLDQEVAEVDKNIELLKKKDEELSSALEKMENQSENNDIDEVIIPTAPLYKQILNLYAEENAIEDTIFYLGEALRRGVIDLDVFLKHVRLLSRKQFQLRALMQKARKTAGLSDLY

O=C(O)CCCC[C@@H]1SC[C@H]2NC(=O)N[C@H]12
inactive: [1] > 46 µM | [2] > 46 µM

O=c1c(-c2ccc3c(c2)OCCO3)c(C(F)(F)F)oc2cc(O)cc(O)c12
inactive: [1] > 20.6 µM

COc1cc([C@@H]2Oc3cc([C@H]4Oc5cc(O)cc(O)c5C(=O)[C@H]4O)ccc3O[C@H]2CO)ccc1O
inactive: [1] > 46 µM | [2] > 46 µM | [3] | [4] | [6] | [7] | [8]
active: [5] 2.51 µM

O=c1c(O)c(-c2ccccc2)oc2cc(O)cc(O)c12
inactive: [1] > 46 µM | [2] > 46 µM | [3] | [4] | [6] | [8]
active: [9] 15.8 µM | [7] 20 µM | [10] 3.98 µM

CCN(CC)C(=O)c1sc2nc(-c3cccs3)cc(-c3cccs3)c2c1N
inactive: [1] > 20.6 µM | [11]

OCc1ccncc1.OCc1ccncc1.[Cl][Pt]([Cl])([Cl])[Cl]
inactive: [1] > 46 µM | [2] > 9.22 µM | [4]

C[C@@H]1C(=O)O[C@H]2[C@@H](O)[C@@]34[C@H]5C[C@H](C(C)(C)C)[C@@]36[C@H](OC(=O)[C@@H]6O)O[C@@]4(C(=O)O5)[C@@]12O
inactive: [1] > 46 µM | [2] > 46 µM | [3] | [4]

CCOc1cccc(-c2nnc3sc(C4CCCCC4)nn23)c1
inactive: [1] > 20.6 µM

C=C/C(=C\C)C[C@@H](CC(=O)N[C@@H](CCC(=O)O)CC(=O)O)NC(=O)[C@@H]1CNCC[C@H]1NC(=O)C[C@@H](NC(=O)C[C@H](Cc1ccccc1)NC(=O)[C@@H]1CCCC[C@H]1N)C(C)C
inactive: [2] > 46 µM | [3] | [4] | [5] | [7] | [10]

O=C(NCc1ccccn1)c1coc(=O)c(Br)c1
inactive: [1] > 20.6 µM

CC(C)C[C@@H](CC(=O)N[C@@H](CCC(=O)O)CC(=O)O)NC(=O)[C@@H]1CCCC[C@H]1NC(=O)C[C@@H](NC(=O)C[C@H](Cc1ccccc1)NC(=O)[C@@H]1CNCC[C@H]1N)C(C)C
inactive: [2] > 46 µM | [3] | [4] | [7] | [10]

Cc1ccc2[nH]c3c(N4CCN(Cc5ccccc5)CC4)ncnc3c2c1
inactive: [1] > 20.6 µM

CC(C)C[C@@H](CC(=O)N[C@@H](CCC(=O)O)CC(=O)O)NC(=O)[C@@H]1CCCC[C@H]1NC(=O)C[C@H](CCCN)NC(=O)C[C@H](Cc1c[nH]c2ccccc12)NC(=O)[C@@H]1CCCC[C@H]1N
inactive: [2] > 46 µM | [3] | [4] | [5] | [7] | [10]

CC(=O)O[C@H]1C(=O)[C@]2(C)[C@H]([C@H](OC(=O)c3ccccc3)[C@@]3(O)C[C@H](OC(=O)[C@@H](O)[C@@H](NC(=O)c4ccccc4)c4ccccc4)C(C)=C1C3(C)C)[C@]1(OC(C)=O)CO[C@@H]1C[C@@H]2O
inactive: [1] > 46 µM | [2] > 46 µM | [3] | [4]

CC(C)C1=CC2=CC[C@H]3[C@@](C)(CCC[C@]3(C)C(=O)O)[C@@H]2CC1
inactive: [1] > 46 µM | [2] > 46 µM | [3] | [4] | [7]
active: [5] 12.6 µM | [10] 25.1 µM

CN[C@@H]1[C@H](O)[C@H](NC)[C@@H]2O[C@]3(O)C(=O)C[C@@H](C)O[C@H]3O[C@@H]2[C@H]1O
inactive: [1] > 46 µM | [3] | [4]

Cc1ccc(C2C3CN(C(C)C)CC=C3C(C#N)=C(N)C2(C#N)C#N)cc1 (stereo not given)
inactive: [1] > 20.6 µM

NCCC[C@@H](CC(=O)N[C@@H]1CCNC[C@H]1C(=O)N[C@H](CC(=O)N[C@@H](CCC(=O)O)CC(=O)O)Cc1ccccc1)NC(=O)C[C@H](Cc1ccccc1)NC(=O)[C@@H]1CCCC[C@H]1N
inactive: [2] > 46 µM | [3] | [4] | [5] | [7] | [10]

CC(C)C[C@@H](CC(=O)N[C@@H](CCC(=O)O)CC(=O)O)NC(=O)[C@@H]1CNCC[C@H]1NC(=O)C[C@H](CCCN)NC(=O)C[C@H](Cc1c[nH]c2ccccc12)NC(=O)[C@@H]1CCCC[C@H]1N
inactive: [2] > 46 µM | [3] | [4] | [5] | [7] | [10]

C=C1C[C@@]23C[C@]1(O)CC[C@@H]2[C@]12C=C[C@@H](O)[C@@](C)(C(=O)O1)[C@@H]2[C@@H]3C(=O)O
inactive: [1] > 46 µM | [2] > 46 µM | [3]

O=C1C[C@H](c2ccccc2)Oc2cc(O)cc(O)c21
active: [5] 12.6 µM | [9] 12.6 µM | [7] 20 µM | [10] 0.631 µM
inactive: [1] > 46 µM | [2] > 46 µM | [4] | [6] | [8]

C=C[C@@]1(C)C=C2CC[C@@H]3[C@](C)(CCC[C@@]3(C)C(=O)O)[C@H]2CC1
inactive: [1] > 46 µM | [2] > 46 µM | [3] | [4] | [7]

Cc1ccc2[nH]c3c(N4CCN(Cc5ccc6c(c5)OCO6)CC4)ncnc3c2c1
inactive: [1] > 20.6 µM

CC(=O)OC[C@@H]1O[C@@H](Oc2cc(OC(C)=O)c3c(=O)cc(-c4ccc(OC(C)=O)c(OC(C)=O)c4)oc3c2)[C@H](OC(C)=O)[C@H](OC(C)=O)[C@@H]1OC(C)=O
inactive: [1] > 46 µM | [2] > 46 µM | [3] | [5] | [7] | [10]

CN1C[C@H](C(=O)N[C@]2(C)O[C@@]3(O)[C@H]4CCCN4C(=O)[C@@H](Cc4ccccc4)N3C2=O)C[C@H]2c3cccc4[nH]cc(c34)C[C@@H]21
inactive: [1] > 46 µM | [2] > 46 µM | [3] | [4]

CC(C)C[C@@H](CC(=O)N[C@@H](CCCN)CC(=O)N[C@@H]1CCNC[C@H]1C(=O)N[C@H](CC(=O)N[C@@H](CCC(=O)O)CC(=O)O)CC(C)C)NC(=O)[C@@H]1CNCC[C@H]1N
inactive: [2] > 46 µM | [3] | [4] | [7] | [10]

NCCC[C@@H](CC(=O)N[C@@H]1CCCC[C@H]1C(=O)N[C@H](CC(=O)N[C@@H](CCC(=O)O)CC(=O)O)Cc1ccccc1)NC(=O)C[C@H](Cc1c[nH]c2ccccc12)NC(=O)[C@@H]1CNCC[C@H]1N
inactive: [2] > 46 µM | [5] | [7] | [10]
active: [4] 1.58 µM

O=C(CSc1nnc(SCc2ccccc2)s1)N/N=C/c1c[nH]c2ccccc12
active: [12] 4.47 µM

O=C1CN(C(=O)/C=C/c2ccco2)c2ccccc2N1
active: [12] 44.7 µM

CC(C)C[C@@H](CC(=O)N[C@@H](CCCN)CC(=O)N[C@@H]1CCCC[C@H]1C(=O)N[C@H](CC(=O)N[C@@H](CCC(=O)O)CC(=O)O)CC(C)C)NC(=O)[C@@H]1CNCC[C@H]1N
inactive: [2] > 46 µM | [3] | [4] | [7] | [10]

Cc1ccc(CN2C(=O)N/C(=C/c3ccc(-c4ccc(C(=O)O)cc4)o3)C2=O)cc1
active: [12] 12.6 µM

COc1ccc(CCNC(=O)c2ccc3nc(-c4ccco4)c(-c4ccco4)nc3c2)cc1OC
active: [12] 10 µM

Cc1c(C(=O)O)c(O)cc2c1C(=O)c1c(O)c([C@@H]3O[C@H](CO)[C@@H](O)[C@H](O)[C@@H]3O)c(O)c(O)c1C2=O
inactive: [2] > 46 µM | [3] | [7] | [10]

C=C(C)C(=O)Nc1cccc(C2=NOC3(C2)C[C@H](C(N)=O)N(C(=O)COc2ccc(Cl)cc2)C3)c1 (stereo not given in full)
active: [12] 12.6 µM

CCc1nnc(NC(=O)c2sc3nc4c(cc3c2N)CCCCCC4)s1
active: [12] 112 µM

NCCC[C@@H](CC(=O)N[C@@H]1CCCC[C@H]1C(=O)N[C@H](CC(=O)N[C@@H](CCC(=O)O)CC(=O)O)Cc1ccccc1)NC(=O)C[C@H](Cc1ccccc1)NC(=O)[C@@H]1CCCC[C@H]1N
inactive: [2] > 46 µM | [4] | [7] | [10]

O=C(O)c1ccc(-c2ccc(/C=C3\NC(=O)N(Cc4ccc(Cl)cc4)C3=O)o2)cc1Cl
active: [12] 3.55 µM

CCN(CC)Cc1c(O)c(Cl)cc2c(C)cc(=O)oc12
active: [12] 14.1 µM
